Data as given in PubChem BioAssay (Tox21).
Inconclusive results are not listed. The source made the active and inactive calls. Unless noted, calls follow the shape of the dose curve; as a rule, active = well fitted curve in the direction sought with a large enough effect in the repeat runs; inconclusive = weak or mixed curves; inactive = no such curve, though single readings can be large; an effect the other way counts as inactive or inconclusive.

Assays:
[1] = qHTS assay to identify small molecule antagonists of the thyroid receptor (TR) signaling pathway - cell viability counter screen (AID 743064); also: nearly all actives have a fitted effect of over 50% in size
Method in brief: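 Viability of T3-stimulated (1 nM final) GH3.TRE-Luc cells is measured by CellTiter-Fluor fluorescence after 23.5 h compound exposure at 37 °C plus 30 min reagent incubation.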

[2] = qHTS assay to identify small molecule antagonists of the thyroid receptor (TR) signaling pathway (AID 743065); also: series mostly up to about 70 µM; nearly all actives have a fitted effect of over 55% in size
Method in brief: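 Antagonism measured as loss of luciferase signal in GH3 cells stably carrying a TRE-luciferase reporter, co-treated with compound and T3 (1 nM final) for 23.5 h at 37 C. Viability was read in the same well by CellTiter-Fluor.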

[3] = tested on: thyroid hormone receptor (rat, GH3 cells); test: qHTS assay to identify small molecule agonists of the thyroid receptor (TR) signaling pathway (AID 743066; calls by dose curve)
[4] = molecular target: Estrogen receptor (Homo sapiens) (UniProt P03372); test: qHTS assay to identify small molecule antagonists of the estrogen receptor alpha (ER-alpha) signaling pathway (AID 743069; active = well fitted curve in the direction sought with a large enough effect in the signal ratio in the repeat runs, not every such curve was filed as active; the % refers to the signal ratio)
Chain of Estrogen receptor (Homo sapiens) (P03372 whole entry, looked up): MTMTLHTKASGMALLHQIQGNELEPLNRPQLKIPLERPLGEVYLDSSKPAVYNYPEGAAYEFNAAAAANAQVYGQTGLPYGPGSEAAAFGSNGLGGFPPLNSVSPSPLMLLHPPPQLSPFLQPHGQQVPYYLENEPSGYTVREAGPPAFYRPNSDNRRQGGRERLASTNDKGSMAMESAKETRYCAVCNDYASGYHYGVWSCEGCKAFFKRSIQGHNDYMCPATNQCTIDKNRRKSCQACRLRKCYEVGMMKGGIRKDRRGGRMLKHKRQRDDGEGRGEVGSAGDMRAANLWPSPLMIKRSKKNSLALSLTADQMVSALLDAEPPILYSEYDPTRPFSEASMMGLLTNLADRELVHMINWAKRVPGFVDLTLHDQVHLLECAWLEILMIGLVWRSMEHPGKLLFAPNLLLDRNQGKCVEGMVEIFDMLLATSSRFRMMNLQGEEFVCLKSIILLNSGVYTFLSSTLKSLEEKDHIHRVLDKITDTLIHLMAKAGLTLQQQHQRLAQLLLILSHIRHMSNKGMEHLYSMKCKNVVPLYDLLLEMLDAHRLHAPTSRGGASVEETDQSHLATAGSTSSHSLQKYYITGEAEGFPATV
Method in brief: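 ER-alpha-UAS-bla GripTite HEK293 line; 2% charcoal-stripped FBS overnight; plated, 4 hr 37C/5% CO2; cpd in DMSO + 17beta-estradiol, 18 hr 37C; LiveBLAzer B/G FRET substrate 2 hr RT; fluorescence intensity.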

[5] = qHTS assay to identify small molecule antagonists of the estrogen receptor alpha (ER-alpha) signaling pathway - cell viability counter screen (AID 743074; calls by dose curve;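 also: HEK293 cells carrying ER-alpha-UAS-bla reporter stimulated with 17beta-estradiol; nearly all actives have a fitted effect of over 45% in size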)
[6] = molecular target: Estrogen receptor (Homo sapiens) (UniProt P03372); test: qHTS assay to identify small molecule agonists of the estrogen receptor alpha (ER-alpha) signaling pathway (AID 743075; calls by dose curve;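 also: HEK293 GripTite cells with ER-alpha and UAS-driven beta-lactamase reporter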)
[7] = molecular target: Estrogen receptor (Homo sapiens) (UniProt P03372); test: qHTS assay to identify small molecule agonists of the estrogen receptor alpha (ER-alpha) signaling pathway using the BG1 cell line (AID 743079); also: nearly all actives have a fitted effect of over 20% in size
[8] = qHTS assay to identify small molecule antagonists of the estrogen receptor alpha (ER-alpha) signaling pathway using the BG1 cell line (AID 743080; calls by dose curve;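 also: BG1 cells stimulated with 17beta-estradiol alongside compound; series mostly up to about 70 µM; nearly all actives have a fitted effect of over 25% in size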)
Method in brief: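 BG1Luc4E2, endogenous ER-alpha, 4xERE-luc; 5 d charcoal-stripped FBS, phenol red free; 24 h plating; cpd + 17beta-estradiol 21.5 h, 37 C/5% CO2; CellTiter-Fluor viability 30 min, then ONE-Glo luciferase 30 min RT.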

[9] = qHTS assay to identify small molecule antagonists of the estrogen receptor alpha (ER-alpha) signaling pathway using the BG1 cell line - cell viability counter screen (AID 743081);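 also: compound given together with 17beta-estradiol as the ER stimulus; series mostly up to about 70 µM; nearly all actives have a fitted effect of over 45% in size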
[10] = molecular target: Aromatase (Homo sapiens) (UniProt P11511); test: qHTS assay to identify aromatase inhibitors (AID 743083); also: series mostly up to about 70 µM; nearly all actives have a fitted effect of over 55% in size
Chain of Aromatase (Homo sapiens) (P11511 whole entry, looked up): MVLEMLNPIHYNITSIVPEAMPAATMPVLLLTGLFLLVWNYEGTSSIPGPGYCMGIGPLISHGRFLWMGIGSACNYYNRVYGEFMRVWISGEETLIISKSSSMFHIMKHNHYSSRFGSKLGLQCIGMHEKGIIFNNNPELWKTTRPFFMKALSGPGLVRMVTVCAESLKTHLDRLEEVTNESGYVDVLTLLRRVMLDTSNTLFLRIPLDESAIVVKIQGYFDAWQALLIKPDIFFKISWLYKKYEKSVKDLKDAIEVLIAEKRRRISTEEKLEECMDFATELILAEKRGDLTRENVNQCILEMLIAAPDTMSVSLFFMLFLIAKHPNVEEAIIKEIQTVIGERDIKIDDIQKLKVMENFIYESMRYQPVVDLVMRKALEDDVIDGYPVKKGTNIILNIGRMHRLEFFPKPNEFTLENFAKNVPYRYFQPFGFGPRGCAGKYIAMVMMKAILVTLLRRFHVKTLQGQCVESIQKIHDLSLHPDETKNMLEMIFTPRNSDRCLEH

[11] = qHTS assay to identify aromatase inhibitors - cell viability counter screen (AID 743084);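 also: cells stimulated with testosterone during compound exposure; nearly all actives have a fitted effect of over 55% in size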
[12] = molecular target: Aryl hydrocarbon receptor (Homo sapiens) (UniProt P35869); test: qHTS assay to identify small molecule that activate the aryl hydrocarbon receptor (AhR) signaling pathway (AID 743085);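 also: HG2L7.5c1 human HepG2 liver cells with stably integrated DRE-driven firefly reporter; series mostly up to about 70 µM; nearly all actives have a fitted effect of over 15% in size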
Chain of Aryl hydrocarbon receptor (Homo sapiens) (P35869 whole entry, looked up): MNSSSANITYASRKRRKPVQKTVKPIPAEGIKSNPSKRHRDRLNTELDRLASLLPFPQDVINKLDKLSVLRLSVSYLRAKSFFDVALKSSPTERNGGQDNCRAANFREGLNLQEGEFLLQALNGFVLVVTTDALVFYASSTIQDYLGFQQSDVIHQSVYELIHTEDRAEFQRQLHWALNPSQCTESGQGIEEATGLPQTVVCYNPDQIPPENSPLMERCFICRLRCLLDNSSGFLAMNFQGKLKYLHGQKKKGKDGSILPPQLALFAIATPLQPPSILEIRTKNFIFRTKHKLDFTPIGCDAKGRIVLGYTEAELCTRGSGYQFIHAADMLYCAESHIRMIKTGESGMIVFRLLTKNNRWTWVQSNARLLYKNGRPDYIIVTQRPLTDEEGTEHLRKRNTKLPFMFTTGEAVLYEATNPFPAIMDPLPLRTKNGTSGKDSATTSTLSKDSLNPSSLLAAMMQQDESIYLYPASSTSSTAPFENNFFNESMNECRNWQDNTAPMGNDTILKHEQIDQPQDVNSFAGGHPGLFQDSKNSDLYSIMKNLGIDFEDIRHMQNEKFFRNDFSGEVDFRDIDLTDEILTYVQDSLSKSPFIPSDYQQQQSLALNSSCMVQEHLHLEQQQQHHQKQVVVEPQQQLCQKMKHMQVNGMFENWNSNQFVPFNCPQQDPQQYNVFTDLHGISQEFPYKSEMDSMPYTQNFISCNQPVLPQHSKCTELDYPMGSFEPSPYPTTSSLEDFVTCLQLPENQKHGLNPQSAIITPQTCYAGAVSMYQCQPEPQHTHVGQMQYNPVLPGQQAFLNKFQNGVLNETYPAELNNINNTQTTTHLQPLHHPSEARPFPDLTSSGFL
Method in brief: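 A multiplexed format paired cell viability (CellTiter-Fluor fluorescence) with AhR-dependent luciferase output (ONE-Glo luminescence) in the same wells of HepG2 DRE-luc cells after 24 h compound exposure at 37C.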

[13] = qHTS assay to identify small molecule that activate the aryl hydrocarbon receptor (AhR) signaling pathway - cell viability counter screen (AID 743086);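 also: HepG2 liver cells carrying the AhR DRE luciferase reporter; series mostly up to about 70 µM; nearly all actives have a fitted effect of over 45% in size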
Method in brief: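 Cytotoxicity counter screen: CellTiter-Fluor signal (30 min, 37 C) in 4000 HepG2 cells/well carrying the DRE-luciferase reporter, following 24 h compound exposure at 37 C.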

[14] = qHTS assay for small molecule agonists of the antioxidant response element (ARE) signaling pathway - cell viability counter screen (AID 743203; calls by dose curve; also: nearly all actives have a fitted effect of over 55% in size)
Method in brief: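 CellSensor ARE-bla HepG2 cells, 2,000 per well, rested 5 hrs at 37C/5% CO2, then exposed to compound in DMSO for 16 hrs; viability read as CellTiter-Glo luminescence after 30 min at room temperature, in the reporter wells.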

[15] = qHTS assay for small molecule activators of the heat shock response signaling pathway - cell viability counter screen (AID 743209); also: nearly all actives have a fitted effect of over 50% in size
Method in brief: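 CellSensor HSE-bla HeLa cells, plated overnight at 37 C/5% CO2, were exposed to compounds in DMSO for 5 h at 37 C. Viability was then read in the same wells by CellTiter-Glo luminescence after 30 min at room temperature.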

[16] = qHTS assay for small molecule activators of the heat shock response signaling pathway (AID 743210; active = well fitted activation curve with a large enough effect in the signal ratio in the repeat runs, with a control signal flat, not every such curve was filed as active; the % refers to the signal ratio;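 also: HeLa cells with beta-lactamase reporter driven by heat shock elements; series mostly up to about 63 µM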)
Method in brief: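 HeLa HSE-bla cells, overnight plating; cpd in DMSO 5 h, 37 C; LiveBLAzer B/G FRET substrate 2.5 h RT; fluorescence intensity read.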

[17] = molecular target: Peroxisome proliferator-activated receptor gamma (Homo sapiens) (UniProt P37231); test: qHTS assay to identify small molecule agonists of the peroxisome proliferator-activated receptor gamma (PPARg) signaling pathway (AID 743094; active = well fitted activation curve with a large enough effect in the signal ratio in the repeat runs, not every such curve was filed as active; the % refers to the signal ratio)
Chain of Peroxisome proliferator-activated receptor gamma (Homo sapiens) (P37231 whole entry, looked up): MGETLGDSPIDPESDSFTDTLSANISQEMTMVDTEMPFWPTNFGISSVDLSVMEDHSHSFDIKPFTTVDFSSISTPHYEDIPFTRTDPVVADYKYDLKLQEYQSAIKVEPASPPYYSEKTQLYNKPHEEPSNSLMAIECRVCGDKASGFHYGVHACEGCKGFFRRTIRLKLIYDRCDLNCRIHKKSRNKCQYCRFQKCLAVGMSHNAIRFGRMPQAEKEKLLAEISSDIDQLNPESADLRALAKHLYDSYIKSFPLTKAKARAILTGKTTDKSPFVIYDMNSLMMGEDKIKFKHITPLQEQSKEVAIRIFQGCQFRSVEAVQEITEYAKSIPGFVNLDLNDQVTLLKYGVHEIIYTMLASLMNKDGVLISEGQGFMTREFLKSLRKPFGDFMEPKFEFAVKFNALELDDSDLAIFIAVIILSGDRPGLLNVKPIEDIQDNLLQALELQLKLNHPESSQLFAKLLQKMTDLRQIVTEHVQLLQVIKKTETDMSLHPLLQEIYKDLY
Method in brief: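 GeneBLAzer PPARg UAS-bla HEK293H cells carrying a stably integrated beta-lactamase reporter were pre-incubated 5 h at 37C, then exposed to compounds in DMSO for 17 h at 37C; LiveBLAzer B/G FRET substrate was added for 1 h at room temperature and fluorescence read.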

[18] = qHTS assay to identify small molecule antagonists of the peroxisome proliferator-activated receptor gamma (PPARg) signaling pathway - cell viability counter screen (AID 743194); also: nearly all actives have a fitted effect of over 55% in size
Method in brief: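 Viability was measured as CellTiter-Glo luminescence in GeneBLAzer PPARg UAS-bla HEK293H cells. These cells had been exposed 17 h at 37 C to compounds together with rosiglitazone at 50 nM final, with the beta-lactamase readout taken in the same wells.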

[19] = molecular target: Peroxisome proliferator-activated receptor gamma (Homo sapiens) (UniProt P37231); test: qHTS assay to identify small molecule antagonists of the peroxisome proliferator-activated receptor gamma (PPARg) signaling pathway (AID 743191; calls by dose curve; also: series mostly up to about 63 µM; nearly all actives have a fitted effect of over 30% in size)
Method in brief: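 Beta-lactamase reporter under UAS control in HEK293H PPARg-bla cells; compound treatment 17 h at 37C. Read-out: fluorescence intensity after 1 h room-temperature incubation with LiveBLAzer B/G FRET substrate.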

[20] = qHTS assay for small molecule agonists of the antioxidant response element (ARE) signaling pathway (AID 743202; active = well fitted activation curve with a large enough effect in the signal ratio in the repeat runs, not every such curve was filed as active; the % refers to the signal ratio)
Method in brief: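 Quantitative high-throughput format in HepG2 cells bearing an integrated ARE-beta-lactamase reporter. Compound exposure lasted 16 h at 37 C, and fluorescence was read 2 h after adding LiveBLAzer B/G substrate at room temperature.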
% is scaled to controls: 0 for no effect and ±100 for the full control effect.

CCC[Si](OC)(OC)OC
inactive: Potency [1] | Potency [2] | outcome [3] | Potency [4] | outcome [5] | Potency [6] | Potency [7] | Potency [8] | Potency [9] | Potency [10] | Potency [11] | Potency [12] | Potency [13] | Potency [14] | outcome [15] | outcome [16]

O=C(Cl)c1cc(Cl)cc(Cl)c1
inactive: Potency [1] | Potency [2] | outcome [3] | Potency [4] | outcome [5] | Potency [6] | Potency [7] | Potency [8] | Potency [9] | Potency [10] | Potency [12] | Potency [17] | Potency [18] | Potency [14] | outcome [15] | outcome [16]

COC=O
inactive: activity change, negative = cytotoxic [1] 17.8% [at 8.44 µM] | activity, negative = inhibition [2] 9.66% [at 8.44 µM] | activation [3] 0.249% [at 8.08 µM] | activity, negative = inhibition [4] 29% [at 6.71 µM] | activity, negative = cytotoxicity [5] 7.46% [at 6.72 µM] | activation [6] 2.27% [at 6.71 µM] | activation [7] 11.2% [at 8.47 µM] | activity change, negative = inhibition [8] 1.93% [at 8.47 µM] | activity change, negative = cytotoxicity [9] 4.5% [at 8.47 µM] | activity, negative = inhibition [10] 2.56% [at 8.47 µM] | activity change, negative = cytotoxicity [11] 0.892% [at 8.47 µM] | activation [12] -0.706% [at 8.47 µM] | viability change, negative = cytotoxic [13] 14.9% [at 8.47 µM] | activation [17] 1.2% [at 7.08 µM] | ratio activity, negative = inhibition [19] 0.629% [at 5.95 µM] | activity change, negative = cytotoxicity [18] -0.602% [at 5.95 µM] | activation [20] -6.55% [at 8.36 µM] | activity change, negative = cytotoxicity [15] -11.9% [at 5.95 µM]

CC(C)=CCC/C(C)=C/C=N/O
inactive: Potency [1] | Potency [2] | outcome [3] | Potency [4] | outcome [5] | Potency [6] | Potency [7] | Potency [8] | Potency [9] | Potency [10] | Potency [11] | Potency [13] | Potency [18] | Potency [14] | outcome [15] | outcome [16]

O=[N+]([O-])c1cccc(I)c1
inactive: Potency [1] | Potency [2] | outcome [3] | Potency [4] | outcome [5] | Potency [6] | Potency [7] | Potency [8] | Potency [9] | Potency [10] | Potency [11] | Potency [12] | Potency [13] | Potency [19] | Potency [18] | Potency [14] | outcome [15] | outcome [16]

CNc1ccccc1
inactive: Potency [1] | Potency [2] | outcome [3] | Potency [4] | outcome [5] | Potency [6] | Potency [7] | Potency [8] | Potency [9] | Potency [10] | Potency [11] | Potency [13] | Potency [17] | Potency [19] | Potency [18] | Potency [14] | outcome [15] | outcome [16]

CCCCCCCCCCCCSCCOCCO
inactive: Potency [1] | Potency [2] | outcome [3] | Potency [4] | outcome [5] | Potency [6] | Potency [7] | Potency [8] | Potency [9] | Potency [10] | Potency [11] | Potency [12] | Potency [13] | Potency [17] | Potency [18] | Potency [20] | Potency [14] | outcome [15] | outcome [16]
